Reference: PubChem BioAssay AID2242 (National Center for Advancing Translational Sciences (NCATS), 2010)
The whole screen tested about 200,000 compounds, of which about 720 (0.36%) were called active. Roughly 8% stayed inconclusive and do not appear here. Calls follow the shape of the dose curve; as a rule, active = well fitted activation curve with a large enough effect; inconclusive = small, poorly fitted or top-dose-only effect, or effect the other way, or another doubt; inactive = flat fitted curve, though single readings scatter. The list shows a part of the results.

Target: Lysosomal alpha-glucosidase (Homo sapiens) (UniProt P10253)
Assay: qHTS Assay for Activators of Human alpha-Glucosidase as a Potential Chaperone Treatment of Pompe Disease; also: nearly all actives have a fitted effect of over 80% in size
Details: purified enzyme, 4-MU-alpha-glucoside fluorescence, 20 min; series mostly up to 76.9 µM
How it was run: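 Compounds titrated up to 77 uM against 4 nM enzyme and 400 uM methylumbelliferyl substrate at room temperature, 20 min, pH 5.0. Basic stop, then 4-methylumbelliferone fluorescence (365/440 nm) normalized to no-enzyme and enzyme controls; Hill-equation AC50.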
Potency is read from the fitted curve at half-maximal effect.

Potency, active:
Cc1ccc2nc3c(cc(C(=O)NCC4CCCO4)c(=N)n3CCCOC(C)C)c(=O)n2c1 (stereo not given) 31.6 µM
COCCCNC(=O)CCC(=O)Nc1ccc2nc(N3CCOCC3)cc(C)c2c1 28.2 µM
CSc1nc2n(n1)C(c1ccccn1)C1=C(CC(C)(C)CC1=O)N2 (stereo not given) 35.5 µM
CCC(O)CNc1nc(SC)nc2sc3c(c12)CCN(C)C3 (stereo not given) 28.2 µM
CCOC(=O)c1sc(-c2ccc(OC)cc2)cc1NC(C)=O 28.2 µM
CC1(C)Cc2nc(N3CCCC3)c(C#N)cc2CO1 35.5 µM
CCCCc1cc(=O)oc2c(CN(CC)CC)c(O)c(Cl)cc12 35.5 µM
CCC(=O)c1ccc(/C=C/c2nc3ccccc3n2C)o1 35.5 µM
Cc1cc(=O)oc2cc(NS(=O)(=O)c3ccccc3)ccc12 35.5 µM
COC(=O)C1=CN(C(C)C)C=C(C(=O)OC)C1c1cccc(OC)c1 28.2 µM
Cc1ccc2nc3c(cc(C#N)c(=O)n3-c3nccs3)c(=O)n2c1 35.5 µM
COc1cccc(C(=O)Nc2cc(-c3cn4cccnc4n3)ccc2C)c1 35.5 µM
CCCCN(C(=O)NC(=O)C1=C(N2CCOCC2)/C(=C/c2ccccc2)CC1)S(C)(=O)=O 31.6 µM
CCCCc1cc(=O)oc2c(CN(C)C)c(O)ccc12 35.5 µM
O=C(c1ccco1)N1CCN(C/C=C/c2ccccc2)CC1 17.8 µM
CCc1cc2c(=O)c(Oc3ccccc3F)c(C)oc2c(CN(C)C)c1O 35.5 µM
CCOC(=O)c1c(C)nc(C)c(C(=O)OCC)c1-c1ccccc1 31.6 µM
N#Cc1c(C(F)(F)F)cc(-c2cccc(Cl)c2)[nH]c1=O 39.8 µM
c1ccc(C[n+]2cccc3c4ccccc4ccc32)cc1 39.8 µM
COc1cc(C2NC(=S)NC(c3ccccc3)=C2C(C)=O)cc(Br)c1OCC(N)=O (stereo not given) 28.2 µM
COCCN(CCOC)C(=O)c1cc2c(=O)n3ccccc3nc2s1 35.5 µM
CCN(CC)Cc1c(O)c(Cl)cc2c3c(c(=O)oc12)CCCC3 35.5 µM
COC(=O)C1=C(C)NC2=C(C(=O)CC(C)(C)C2)C1c1ccccn1 (stereo not given) 35.5 µM
COC(=O)C1=CN(CCCN2CCCC2=O)C=C(C(=O)OC)C1c1ccccc1C(F)(F)F 28.2 µM
CCN1C=C(C(=O)OC)C(c2cccc(OC)c2OC)C(C(=O)OC)=C1 35.5 µM
